This is part of a sample that, as a whole, favours compounds with a hit. Of some 83,000 tested, about 20% had one in any assay.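 The test compound was applied at a single concentration to cells in 96-well plates for 48 hours, and percent growth was recorded.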 Active and inactive are the calls of the source. Rule for the calls: active = growth percent below 10; inactive = the rest.
What follows are compounds tested on HL-60(TB) leukemia (assay: NCI-60 one-dose screen, 48 h (100 = growth as untreated, 0 = no growth, -100 = all killed)). Details: 10 µM unless noted.

| Compound | growth |
| --- | --- |
| Cc1ccc(NC(=O)N[C@@H](Cc2cc(F)cc(F)c2)C(=O)NC2C(=O)N3CCC[C@H]3C(=O)N3CCCC[C@H]3C(=O)N[C@@H](C)C(=O)N3C[C@H](C)C[C@H]3C(=O)O[C@H]2C)c(F)c1 (stereo not given in full) | 13.4% (inactive) |
| COc1ccc(NC(=O)[C@H](C)N)cc1C(=O)Nc1cccc(-c2cc(=O)c3c(OC)c(OC)c(OC)cc3o2)c1 | 58.9% (inactive) |
| O=S1SC(c2ccccc2)=NN1c1cc(F)cc(F)c1 (stereo not given) | 32.2% (inactive) |
| CC(C)Sc1nc(-c2ccccc2)c(C#N)c(N2CCOCC2)n1 | 105% (inactive) |
| COc1ccc2c(c1)oc1c3[nH]c4ccccc4c3c3c(c21)C(=O)N(O)C3=O | 53.3% (inactive) |
| CC[C@@](C)(NC(=O)C(C)(C)NC(=O)[C@@H](NC(=O)[C@@H]1CCCN1C(=O)C(C)(C)NC(=O)[C@H](CC(C)C)NC(=O)CNC(=O)C(C)(C)NC(=O)[C@@H](NC(=O)C(C)(C)NC(=O)[C@H](CCC(N)=O)NC(=O)[C@H](C)NC(=O)C(C)(C)NC(=O)[C@H](C)NC(=O)C(C)(C)NC(=O)[C@H](C)NC(=O)C(C)(C)NC(C)=O)C(C)C)C(C)C)C(=O)N[C@@H](CCC(N)=O)C(=O)N[C@@H](CCC(N)=O)C(=O)N[C@H](CO)CC1CCCCC1 | -35.2% [5 µM] (active) |
| Cc1ccc(-c2csc(N/N=C/c3nc4ccccc4n3C3CC3)n2)cc1 | 7.25% (active) |
| C/C=C/[C@@H]1C=C[C@@H]2C[C@H](C)CC[C@H]2[C@]1(C)/C(O)=C1/C(=O)[C@H](CO)N(C)C1=O | 62.7% (inactive) |
| COc1cc2oc(-c3cccc(NC(=O)c4cc(NC(=O)[C@H](C)N)ccc4Cl)c3)cc(=O)c2c(OC)c1OC | 97.2% (inactive) |
| N#Cc1cccc(/C(N)=N/C(N)=N/c2nc3ccccc3s2)c1 | 4.28% (active) |
| CC1(C)CC[C@]2(C(=O)N3CCOCC3)CC[C@]3(C)C(=CC[C@@H]4[C@@]5(C)C/C(=C/c6ccccn6)C(=O)C(C)(C)[C@@H]5CC[C@]43C)[C@@H]2C1 | 6.91% (active) |
| COc1ccc([C@H]2C(=O)N(c3cc(OC)c(OC)c(OC)c3)[C@@H]2c2ccc(OC)c(O)c2)cc1 | -21.2% (active) |
| O=c1[nH]c(Sc2sc3ccc(Cl)cc3c2CBr)nc(=S)[nH]1 | 21.7% (inactive) |
| O=S(=O)(Nc1cccc2ccccc12)c1ccc(-c2cnc(C3CC3)o2)cc1 | -16.2% (active) |
| Cc1nn(-c2ccccc2)cc1/C=N/Nc1nc(Nc2ccccc2)nc(Nc2ccc(S(N)(=O)=O)cc2)n1 | 4% (active) |
| COc1ccc(/C=N/N=C(/c2ccccc2)c2ccc3nc(-c4ccc(Cl)cc4)[nH]c3c2)cc1 | 67.2% (inactive) |
| O=S(=O)(NCCCNc1nccc(-c2[nH]c(-c3ccccc3)nc2-c2ccc(Cl)c(O)c2)n1)c1cccc(F)c1 | 35.6% (inactive) |
| O=C(N/N=C/c1ccc(Cl)s1)c1[nH]c2ccc(Br)cc2c1-c1ccccc1 | -44.1% (active) |
| CC(=O)Nc1cccc(Nc2nc(N[C@@H](C)c3ccccc3)c3ccccc3n2)c1 | -50.7% (active) |
| COc1ccc(N2CCN(C(=O)CSc3ccc(-c4nc5cc(C)c(C)cc5[nH]4)cn3)CC2)cc1 | 29.4% (inactive) |
| Clc1ccc(CSc2nnc(-c3ccc(Cl)cc3)n2-c2ccccc2)cc1 | 90.9% (inactive) |
| COc1cc(/C=C2\C(=O)Nc3ccccc32)ccc1OCc1ccc(F)cc1 | 115% (inactive) |
| CN1CCN(c2nc(-c3csc(-c4ccccc4)n3)cc3ccccc23)CC1 | 6.57% (active) |
| C#C[C@]1(O)CC[C@H]2[C@@H]3CC=C4c5sc(Nc6cc(C)cc(C)c6)nc5CC[C@]4(C)[C@H]3CC[C@@]21C | -2.89% (active) |
| CN1CCN(Cc2ccc(NC(=O)c3cncc(C#Cc4cnc5ccc(N6CCOCC6)nn45)c3)cc2C(F)(F)F)CC1 | -40.8% (active) |
| COc1ccc(/C=N/Nc2nc(Nc3ccccc3)nc(Nc3ccc(S(N)(=O)=O)cc3)n2)cc1 | 83.8% (inactive) |
| Cc1ccc(NC(=O)/C=C/c2ccc(OCCCOc3ccc4c(C)cc(=O)oc4c3)cc2)cc1 | 98.5% (inactive) |
| O=C1CSC(=O)N1Cc1cc2ccccc2nc1Cl | 101% (inactive) |
| COc1cc(O)c2c(c1)/C=C/C[C@H](O)[C@H](O)C(=O)/C=C\C[C@H](C)OC2=O | -9.6% (active) |
| c1ccc2c(NCCCn3ccnc3)c3oc4ccccc4c3nc2c1 | -1.2% (active) |

Source: PubChem BioAssay (NCI)
